Laboratory results: PubChem BioAssay (NCATS)
Records with an inconclusive call do not appear. Activity calls are given as the source filed them. Calls follow the shape of the dose curve; as a rule, active = well fitted curve in the direction sought with a large enough effect; inconclusive = small, poorly fitted or top-dose-only effect, or another doubt; inactive = no such curve, though single readings can be large; an effect the other way counts as inactive or inconclusive. *1 amine or outer side, *2 acyl side, *3 side chain or, on linkers, in order; H or OH if unused. Where a SMILES comes first, the peptide text is derived from it. Bridges are numbered along the chain shown (N, C = ends). [ ]: non-standard residue; d: D form. The star is where a group is joined. ξ: configuration not given here. X10 = NC1=NCCC(C(N[*:1])C(=O)[*:2])N1; ΔAla(3-NHCONH2) = NC(=O)NC=C(N)C(=O)O; ξβ3hOrn = NCCCC(N)CC(=O)*; Dap = NC[CH](N)C(=O)O

Assays:
[1] = system: Zika virus NS2B-NS3 protease (linked construct); test: Primary screen NINDS Rhodamine qHTS for Zika virus inhibitors (AID 1347160); settings: outcome: dose series up to 57.1 µM unless noted; also: nearly all actives have a fitted effect of over 55% in size
How it was run: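 Purified NS2B-NS3 protease with the NS2B hydrophilic domain joined by a flexible linker (25 nM) in 10 mM Tris-HCl pH 8.0, 0.01% Tween 20, preincubated 15 min at RT with compound; Rhodamine110 peptide substrate 1.5 µM; fluorescence change over 15 min; 4-parameter Hill fit.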

[2] = target: Protein phosphatase 1D (Homo sapiens) (UniProt O15297); test: RapidFire Mass Spectrometry qHTS Assay for Modulators of WT P53-Induced Phosphatase 1 (WIP1) (AID 1347424);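 also: amount of dephosphorylated VEPPL-S-QETFS peptide product formed by WIP1; series mostly up to about 63 µM; plate controls were DMSO wells for no effect and GSK830371 inhibitor control at 10 µM for full effect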
Protein phosphatase 1D (Homo sapiens), sequence (O15297 whole entry, looked up): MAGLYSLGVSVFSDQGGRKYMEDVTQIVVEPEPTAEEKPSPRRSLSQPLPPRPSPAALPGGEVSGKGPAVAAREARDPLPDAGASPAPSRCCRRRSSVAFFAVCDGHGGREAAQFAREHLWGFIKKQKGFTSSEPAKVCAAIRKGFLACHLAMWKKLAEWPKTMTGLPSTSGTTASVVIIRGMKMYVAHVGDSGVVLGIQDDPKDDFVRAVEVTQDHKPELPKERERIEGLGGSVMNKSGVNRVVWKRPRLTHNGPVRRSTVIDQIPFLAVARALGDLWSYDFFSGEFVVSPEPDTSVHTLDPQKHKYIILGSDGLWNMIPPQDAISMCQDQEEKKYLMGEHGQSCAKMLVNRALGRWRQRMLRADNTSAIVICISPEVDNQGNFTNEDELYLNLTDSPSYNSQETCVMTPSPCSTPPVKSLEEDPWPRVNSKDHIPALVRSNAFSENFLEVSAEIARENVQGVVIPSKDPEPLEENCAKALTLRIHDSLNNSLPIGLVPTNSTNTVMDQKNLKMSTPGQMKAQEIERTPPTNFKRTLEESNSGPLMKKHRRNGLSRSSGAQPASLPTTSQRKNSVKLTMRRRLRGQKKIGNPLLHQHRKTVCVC
How it was run: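 10 nM WIP1 preincubated with compounds 1 hr at room temperature in pH 7.5 Tris buffer with 30 mM MgCl2, 1 mM TCEP; 2 uM VEPPL-pS-QETFS phosphopeptide for 5 min, formic acid quench; dephosphorylated product quantified by RapidFire MS against labelled standard.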

[3] = target: Protein phosphatase 1D (Homo sapiens) (UniProt O15297); test: Rhodamine-PBP qHTS Assay for Modulators of WT P53-Induced Phosphatase 1 (WIP1) (AID 1347425); also: % of control where 0% means no effect
How it was run: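 WIP1 (5 nM final) was preincubated with compound for 1 hour at room temperature. It then dephosphorylated 10 uM VEPPL-pS-QETFS peptide in Tris-HCl pH 7.5 with 30 mM MgCl2. Released Pi was detected by 10 uM Rh-PBP fluorescence (ex 525/em 598 nm) read at 1-min intervals for 11 min, as delta f1 - f0.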

[4] = Primary qHTS for inhibitors of La Crosse Virus (LACV) - induced cell death in SH-SY5Y cells (AID 1508616);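 also: top concentration of the series differs between compounds; 0% = infected DMSO wells and 100% = uninfected DMSO wells; higher means more rescue of cells from virus-induced death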
How it was run: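 SH-SY5Y cells (6000/well) plated 24 h, then given compounds by pin transfer and LACV at 0.01 MOI for 6 days at 37C. Viability measured by ATPLite luminescence, normalized to infected DMSO and uninfected DMSO.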

[5] = target: Calcium and integrin-binding protein 1 (Homo sapiens) (UniProt Q99828); test: Primary qHTS for Identification of Calcium Integrin Binding Protein 1 (CIB1) Competitor (AID 1508620);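 also: GST tagged CIB1 binding a fluorescein labelled alphaIIb integrin peptide tracer; top concentration of the series differs between compounds; % is scaled to controls: 0 for no effect and ±100 for the full control effect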
Calcium and integrin-binding protein 1 (Homo sapiens), sequence (Q99828 whole entry, looked up): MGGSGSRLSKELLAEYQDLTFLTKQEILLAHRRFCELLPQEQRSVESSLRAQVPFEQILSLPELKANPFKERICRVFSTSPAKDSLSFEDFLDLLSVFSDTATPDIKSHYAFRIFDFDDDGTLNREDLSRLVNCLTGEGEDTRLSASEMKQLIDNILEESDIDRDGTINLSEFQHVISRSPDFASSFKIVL
How it was run: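 Fluorescence polarization competition: GST-tagged CIB1 (1 uM final) preincubated with compound 15 min at room temperature, then FITC-labelled alphaIIb peptide (100 nM final) added. After 15 min at room temperature, polarization read at Ex 480/Em 540.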

[6] = qHTS to identify inhibitors of the type 1 interferon - major histocompatibility complex class I in skeletal muscle: primary screen against the NCATS Pharmaceutical Collection (AID 1347407);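 also: luminescence of HiBiT knocked into endogenous HLA-B as interferon-induced MHC class I level; % is scaled to controls: 0 for no effect and ±100 for the full control effect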
How it was run: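 Immortalized human myoblasts (C25cl48) with HiBiT knocked into endogenous HLA-B*08:01 were stimulated with 4.0 ng/ml IFN-beta and treated with compounds ([…] top 46 uM) for 24 hrs at 37 C. HiBiT lytic luminescence read.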

[7] = target: Lysine-specific demethylase 5B (Homo sapiens) (UniProt Q9UGL1); test: Optimization screen for KDM5B Histone Demethylases FDH coupled qHTS against the LOPAC library (AID 1347166); also: 0% is about no effect
Lysine-specific demethylase 5B (Homo sapiens), sequence (Q9UGL1 whole entry, looked up): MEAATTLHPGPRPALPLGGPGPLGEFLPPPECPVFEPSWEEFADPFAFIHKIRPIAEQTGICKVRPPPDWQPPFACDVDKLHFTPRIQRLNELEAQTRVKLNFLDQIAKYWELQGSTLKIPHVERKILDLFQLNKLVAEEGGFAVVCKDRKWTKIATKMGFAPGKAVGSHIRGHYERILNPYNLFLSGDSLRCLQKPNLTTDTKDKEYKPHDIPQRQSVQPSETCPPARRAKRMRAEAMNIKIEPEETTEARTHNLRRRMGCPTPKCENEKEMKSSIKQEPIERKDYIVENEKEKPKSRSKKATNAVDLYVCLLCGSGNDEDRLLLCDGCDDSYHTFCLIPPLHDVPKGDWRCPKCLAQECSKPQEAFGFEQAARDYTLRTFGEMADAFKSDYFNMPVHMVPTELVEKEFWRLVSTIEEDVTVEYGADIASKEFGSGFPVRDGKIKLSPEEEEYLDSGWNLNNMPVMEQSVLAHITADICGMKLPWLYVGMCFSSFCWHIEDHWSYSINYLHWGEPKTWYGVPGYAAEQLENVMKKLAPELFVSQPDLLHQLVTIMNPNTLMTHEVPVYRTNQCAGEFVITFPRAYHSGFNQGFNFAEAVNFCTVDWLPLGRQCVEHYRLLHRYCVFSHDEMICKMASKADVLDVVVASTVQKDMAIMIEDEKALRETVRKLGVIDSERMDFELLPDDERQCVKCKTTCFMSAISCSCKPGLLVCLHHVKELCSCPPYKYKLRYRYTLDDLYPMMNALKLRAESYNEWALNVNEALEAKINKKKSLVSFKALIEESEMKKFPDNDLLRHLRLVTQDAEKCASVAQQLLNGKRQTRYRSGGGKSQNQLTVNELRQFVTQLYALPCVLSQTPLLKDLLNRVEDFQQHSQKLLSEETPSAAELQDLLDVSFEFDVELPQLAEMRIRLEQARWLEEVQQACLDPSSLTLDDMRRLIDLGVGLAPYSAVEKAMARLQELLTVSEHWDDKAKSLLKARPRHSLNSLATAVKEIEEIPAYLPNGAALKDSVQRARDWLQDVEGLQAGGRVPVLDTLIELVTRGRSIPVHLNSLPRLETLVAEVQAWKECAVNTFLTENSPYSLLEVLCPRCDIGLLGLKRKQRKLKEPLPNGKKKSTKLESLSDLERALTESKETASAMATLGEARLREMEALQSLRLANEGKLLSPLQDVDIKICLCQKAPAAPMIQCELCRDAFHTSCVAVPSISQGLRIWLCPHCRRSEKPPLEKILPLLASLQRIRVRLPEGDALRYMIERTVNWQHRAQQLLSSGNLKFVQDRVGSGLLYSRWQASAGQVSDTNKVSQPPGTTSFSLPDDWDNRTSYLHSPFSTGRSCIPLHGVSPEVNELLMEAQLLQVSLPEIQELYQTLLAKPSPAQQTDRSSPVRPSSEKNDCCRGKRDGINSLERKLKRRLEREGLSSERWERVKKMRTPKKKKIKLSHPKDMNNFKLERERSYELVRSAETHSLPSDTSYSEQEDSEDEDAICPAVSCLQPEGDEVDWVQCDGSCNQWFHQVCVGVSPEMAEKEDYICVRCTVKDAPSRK
How it was run: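 KDM5BDeltaAP (200nM final) preincubated 10 min with compound, then 12.5uM H3K4Me3, 25uM a-ketoglutarate, ascorbate, Fe(II), NAD+ and FDH added; 50mM HEPES pH 7.5, 0.01% Tween-20. NADH fluorescence (340/450 nm) change over 30 min, room temperature.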

[8] = qHTS to identify inhibitors of the type 1 interferon - major histocompatibility complex class I in skeletal muscle: primary screen against the NCATS LOPAC collection (AID 1347405);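 also: lytic HiBiT luminescence reporting HLA-B protein level; % is scaled to controls: 0 for no effect and ±100 for the full control effect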
How it was run: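 CRISPR-engineered immortalized human myoblasts (C25cl48) with HiBiT fused to endogenous HLA-B*08:01, stimulated with 4 ng/ml IFN-beta. LOPAC compounds tested as a 7-point 1:4.3 titration (top 46 uM final), 24 h at 37 C; lytic HiBiT luminescence read.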

[9] = qHTS for inhibitors of adenylyl cyclases using a fission yeast platform: a pilot screen against the NCATS LOPAC library (AID 1347410);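 also: plate controls were DMSO vehicle for no effect and DPI positive control for full effect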
How it was run: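 S. pombe CHP2027 (AC9-GNAS-PDE4D2) carrying PKA-repressed fbp1-GFP, incubated 18 h at 30C in EMM with LOPAC compounds at up to 57 uM. GFP gain-of-signal read by laser scanning cytometry; DMSO negative control.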

[10] = Validation qHTS assay for inhibitors of Activation Induced Cytidine Deaminase (AID): UDG Counterscreen signal (AID 1347427); also: 0% is about no effect
How it was run: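 Counterscreen read of UDG activity (2 U/mL, 4/3x) in the FRET deamination format with AID (1 uM, 4/3x), DJC20/DJC23 substrates (250 nM, 4x), 4 h at room temperature. NaOH stop, fluorescence at 560 ex/665 em.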

[11] = target: Single-stranded DNA cytosine deaminase (Homo sapiens) (UniProt Q9GZX7); test: Validation qHTS assay for inhibitors of Activation Induced Cytidine Deaminase (AID): AID signal (AID 1347429); also: % is scaled to controls: 0 for no effect and ±100 for the full control effect
Single-stranded DNA cytosine deaminase (Homo sapiens), sequence (Q9GZX7 whole entry, looked up): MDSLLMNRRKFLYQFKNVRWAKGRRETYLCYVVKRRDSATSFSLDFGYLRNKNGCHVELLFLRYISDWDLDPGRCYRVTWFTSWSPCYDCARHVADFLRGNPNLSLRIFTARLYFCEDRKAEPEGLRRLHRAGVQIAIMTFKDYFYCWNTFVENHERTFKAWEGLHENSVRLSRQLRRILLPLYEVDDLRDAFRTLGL
How it was run: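 FRET deamination assay: 1 uM AID (4/3x stock) with UDG, compound up to 114 uM, then 250 nM DJC20/DJC23 substrate (4x stock) for 4 hr at room temperature. NaOH added, 30 min; fluorescence read 540/590 nm.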

[12] = target: Calcium and integrin-binding protein 1 (Homo sapiens) (UniProt Q99828); test: Validation qHTS for Identification of Calcium Integrin Binding protein 1 (CIB1) Competitor (AID 1508618); also: % is scaled to controls: 0 for no effect and ±100 for the full control effect
How it was run: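 Fluorescence polarization with 1 uM CIB1-GST and 100 nM FITC-alphaIIb peptide in HEPES pH 7.4, NaCl, 5 mM CaCl2, Tween20. Compounds at up to 114 uM final, preincubated with protein 15 min; read after 15 min more at RT.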

[13] = qHTS to identify inhibitors of the type 1 interferon - major histocompatibility complex class I in skeletal muscle: primary screen against the NCATS Mechanism Interrogation Plate v5.0 (MIPE) Libary (AID 1347411);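 also: plate controls were vehicle for no effect and reference inhibitor for full effect; nearly all actives have a fitted effect of over 65% in size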
How it was run: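 Immortalized human myoblasts (C25cl48) with HiBit knocked into endogenous HLA-B*08:01 were stimulated with 4 ng/ml IFN-beta and given compounds in 11-point 1:3 titration from 46 uM. After 24 h at 37 C, lytic HiBiT luminescence was read.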

[14] = target: Calcium and integrin-binding protein 1 (Homo sapiens) (UniProt Q99828); test: Confirmatory qHTS for Identification of Calcium Integrin Binding Protein 1 (CIB1) Competitor (AID 1508617); also: nearly all actives have a fitted effect of over 65% in size; also: potency is read from the fitted curve at half-maximal effect
How it was run: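 FP competition: CIB1-GST (1 uM final) in 5 mM HEPES pH 7.4, 125 mM NaCl, 5 mM CaCl2, 0.01% Tween20 preincubated 15 min RT with compounds (up to 114 uM), then FITC-alphaIIb peptide (100 nM), 15 min RT; Ex 480/Em 540.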

O=C(CCC1CCN(Cc2ccccc2)CC1)c1ccc2c(c1)NCCCC2
inactive: outcome [1] | Potency [2] | outcome [3] | outcome [4] | Potency [5]

O=C(O)CNC(=O)CNC(=O)CNC(=O)CSC(=O)c1ccccc1
inactive: outcome [1] | Potency [6] | outcome [3] | outcome [4] | Potency [5]

C[N+](C)(C)CCO
inactive: outcome [7] | Potency [8] | outcome [9] | outcome [10] | outcome [11] | outcome [4] | outcome [12]

Cc1cccc(N(C)C(=S)Oc2ccc3c(c2)CCC3)c1
inactive: outcome [1] | Potency [2] | outcome [3] | Potency [5]

O=[N+]([O-])c1cncn1CCN1CCOCC1
inactive: Potency [6] | Potency [13] | Potency [2] | outcome [3] | outcome [4] | Potency [5]

Cn1cnc2c(NCc3ccccc3)nc(NCCO)nc21
inactive: outcome [7] | outcome [9] | outcome [10] | outcome [11] | outcome [12]

COC(=O)C1=C(C)NC(COC(N)=O)=C(C(=O)OC(C)C)C1c1cccc(Cl)c1Cl (centres undefined)
inactive: outcome [1] | Potency [6] | Potency [2] | outcome [4] | Potency [5]

COC(=O)c1cc(Cl)ccc1NS(=O)(=O)C(F)(F)F
inactive: Potency [14]

Nc1cc(C(F)(F)F)ccc1S
active: Potency [14] 22.4 µM

C1=CC2C3C=CC(C3)C2C1 (centres undefined)
inactive: Potency [6] | Potency [2] | outcome [3] | outcome [4] | Potency [5]

C/C=C(/C(=C/C)c1ccc(OC(C)=O)cc1)c1ccc(OC(C)=O)cc1
inactive: Potency [6] | Potency [2] | outcome [3] | outcome [4] | Potency [5]

O=C1CC(c2ccc(Cl)cc2)CC(=O)N1
inactive: Potency [6] | Potency [2] | outcome [3] | outcome [4] | Potency [5]

CCCCCC1Nc2cc(C(F)(F)F)c(S(N)(=O)=O)cc2S(=O)(=O)N1 (centres undefined)
inactive: Potency [6] | Potency [2] | outcome [3] | outcome [4] | Potency [5]

CC[N+](CC)(CC)CCOC(=O)C(C1CCCC1)C1CCCC1
inactive: Potency [6] | Potency [2] | outcome [3] | outcome [4] | Potency [5]

CC(CC(C#N)(c1ccccc1)C(C)C)N(C)C (centres undefined)
inactive: Potency [6] | Potency [2] | outcome [3] | outcome [4] | Potency [5]

NC(=O)NC1N=C([O][Al])NC1=O (centres undefined)
inactive: Potency [6] | Potency [2] | outcome [3] | outcome [4] | Potency [5]

NCCCC(N)CC(=O)NCC1NC(=O)C(CO)NC(=O)C(N)CNC(=O)C(C2CCN=C(N)N2)NC(=O)C(=CNC(N)=O)NC1=O (stereo not drawn) (H-[Dap]S[Dap](ξβ3hOrn)[ΔAla(3-NHCONH2)][X10]; lactam 1-C; configuration not given here)
inactive: activity change, negative = inhibition [6] -9.07% [at 0.727 µM] | activity change, negative = inhibition [2] 2.35% [at 0.505 µM] | activity change, negative = inhibition [3] 11.7% [at 0.575 µM] | activity change [4] 8.73% [at 0.0343 µM] | activity change, negative = inhibition [5] -1.21% [at 1.07 µM]
